From PubChem BioAssay AID1159580 (chemical genetic matrix, 2015)
Hit rate of the full screen: of about 5,500 compounds, about 2,000 (36%) were called active. Inconclusive results (about 18%) are left out. Some of the results follow. Unmarked numbers belong to inactive results. No stated cut-off is given here; in the data, active means normalized growth mostly below about 0.91 (no sharp cut-off); inconclusive means no clear call, values can overlap the other calls; inactive means mostly above about 0.92.

Test: chemical genetic growth profiling, strain panel (AID 1159580);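 further: tested at 20 µM; growth read once vehicle control cultures reached saturation at 30 °C; 1 = growth at the plate median or of vehicle wells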
Settings: S. cerevisiae deletion strains, growth OD

With `C[C@@H]1O[C@H](C[N+](C)(C)C)C[C@H]1O` the normalized growth (locus YAL013W, strain DEP1, stronger effect = lower value) was 1.01, the normalized growth (locus YAL040C, strain CLN3, stronger effect = lower value) was 1 and the normalized growth (locus YCL061C, strain MRC1 (second series), stronger effect = lower value) was 1.01. The normalized growth (locus YDR363W, strain ESC2, stronger effect = lower value) was 0.993, the normalized growth (locus YER002W, strain NOP16, stronger effect = lower value) was 1.02 and the normalized growth (locus YMR263W, strain SAP30, stronger effect = lower value) was 1.01. The normalized growth (locus YNL128W, strain TEP1, stronger effect = lower value) was 1, the normalized growth (locus YNL153C, strain GIM3, stronger effect = lower value) was 1.02 and the normalized growth (locus YNL175C, strain NOP13, stronger effect = lower value) was 1.01. It also gave a normalized growth (locus YNL197C, strain WHI3, stronger effect = lower value) of 1.01, a normalized growth (locus YNL224C, strain SQS1, stronger effect = lower value) of 1.01 and a normalized growth (locus YOR083W, strain WHI5 (second series), stronger effect = lower value) of 1.01. It also gave a normalized growth (locus YPL241C, strain CIN2, stronger effect = lower value) of 1.01.
`CC(C)CCCC1(C)C=Cc2c(O)c3c(c(CCC(C)C)c2O1)OC12C(CC4CC1C(C)(C)OC2(CCC(C)C(=O)O)C4O)C3=O` (stereo not drawn) showed a normalized growth (locus YAL021C, strain ccr4, stronger effect = lower value) of 1, a normalized growth (locus YAL026C, strain drs2, stronger effect = lower value) of 0.991 and a normalized growth (locus YAL030W, strain snc1, stronger effect = lower value) of 1. It also gave a normalized growth (locus YBL061C, strain skt5, stronger effect = lower value) of 0.996, a normalized growth (locus YBR009C, strain hhf1, stronger effect = lower value) of 0.992 and a normalized growth (locus YBR023C, strain chs3, stronger effect = lower value) of 0.998. For the same compound, the normalized growth (locus YBR171W, strain sec66, stronger effect = lower value) was 0.991, the normalized growth (locus YBR231C, strain swc5, stronger effect = lower value) was 0.997 and the normalized growth (locus YBR279W, strain paf1, stronger effect = lower value) was 0.994. For the same compound, the normalized growth (locus YCL011C, strain gbp2, stronger effect = lower value) was 0.994, the normalized growth (locus YCL016C, strain dcc1, stronger effect = lower value) was 0.989 and the normalized growth (locus YCL061C, strain MRC1, stronger effect = lower value) was 0.986. The normalized growth (locus YCL069W, strain vba3, stronger effect = lower value) was 0.998, the normalized growth (locus YCR088W, strain abp1, stronger effect = lower value) was 0.997 and the normalized growth (locus YDL005C, strain med2, stronger effect = lower value) was 0.985. For the same compound, the normalized growth (locus YDL040C, strain nat1, stronger effect = lower value) was 0.995, the normalized growth (locus YDR001C, strain nth1, stronger effect = lower value) was 0.998 and the normalized growth (locus YDR069C, strain doa4, stronger effect = lower value) was 0.988. The normalized growth (locus YDR137W, strain rgp1, stronger effect = lower value) was 0.815 (active), the normalized growth (locus YDR159W, strain sac3, stronger effect = lower value) was 0.991 and the normalized growth (locus YDR195W, strain ref2) was 1.01. For the same compound, the normalized growth (locus YDR297W, strain sur2, stronger effect = lower value) was 0.998, the normalized growth (locus YDR334W, strain swr1, stronger effect = lower value) was 0.975 and the normalized growth (locus YDR335W, strain msn5, stronger effect = lower value) was 0.995. For the same compound, the normalized growth (locus YDR392W, strain spt3, stronger effect = lower value) was 0.925, the normalized growth (locus YEL003W, strain gim4, stronger effect = lower value) was 0.982 and the normalized growth (locus YEL037C, strain rad23, stronger effect = lower value) was 1.03. The normalized growth (locus YEL061C, strain CIN8 (second series), stronger effect = lower value) was 0.996, the normalized growth (locus YER015W, strain faa2, stronger effect = lower value) was 1 and the normalized growth (locus YER016W, strain bim1, stronger effect = lower value) was 0.99. The normalized growth (locus YER111C, strain swi4, stronger effect = lower value) was 1.02, the normalized growth (locus YER155C, strain BEM2 (second series), stronger effect = lower value) was 1.01 and the normalized growth (locus YFR010W, strain ubp6, stronger effect = lower value) was 0.986. The normalized growth (locus YGL167C, strain pmr1, stronger effect = lower value) was 0.988, the normalized growth (locus YGL173C, strain kem1, stronger effect = lower value) was 0.991 and the normalized growth (locus YGL227W, strain vid30, stronger effect = lower value) was 1.01. It also gave a normalized growth (locus YGL240W, strain doc1, stronger effect = lower value) of 0.979, a normalized growth (locus YGL253W, strain hxk2, stronger effect = lower value) of 1 and a normalized growth (locus YHR013C, strain ard1, stronger effect = lower value) of 1.02. It also gave a normalized growth (locus YHR027C, strain rpn1, stronger effect = lower value) of 1, a normalized growth (locus YHR030C, strain SLT2, stronger effect = lower value) of 0.966 and a normalized growth (locus YHR079C, strain IRE1, stronger effect = lower value) of 0.971. For the same compound, the normalized growth (locus YHR142W, strain chs7, stronger effect = lower value) was 1.01, the normalized growth (locus YJL092W, strain hpr5, stronger effect = lower value) was 0.988 and the normalized growth (locus YJL095W, strain BCK1 (second series), stronger effect = lower value) was 1. It also gave a normalized growth (locus YJL095W, strain BCK1, stronger effect = lower value) of 0.987, a normalized growth (locus YJL115W, strain asf1, stronger effect = lower value) of 0.996 and a normalized growth (locus YJL129C, strain trk1, stronger effect = lower value) of 0.958. The normalized growth (locus YJL154C, strain vps35, stronger effect = lower value) was 0.994, the normalized growth (locus YJL164C, strain tpk1, stronger effect = lower value) was 0.982 and the normalized growth (locus YJL166W, strain qcr8, stronger effect = lower value) was 0.996. For the same compound, the normalized growth (locus YJL187C, strain SWE1, stronger effect = lower value) was 0.997, the normalized growth (locus YJR066W, strain TOR1, stronger effect = lower value) was 0.919 and the normalized growth (locus YKL160W, strain elf1, stronger effect = lower value) was 1. For the same compound, the normalized growth (locus YKR026C, strain gcn3, stronger effect = lower value) was 1, the normalized growth (locus YKR091W, strain srl3, stronger effect = lower value) was 0.998 and the normalized growth (locus YLL001W, strain dnm1, stronger effect = lower value) was 1. For the same compound, the normalized growth (locus YLL026W, stronger effect = lower value) was 0.997, the normalized growth (locus YLL041C, strain sdh2, stronger effect = lower value) was 0.995 and the normalized growth (locus YLR027C, strain aat2, stronger effect = lower value) was 0.999. For the same compound, the normalized growth (locus YLR113W, strain HOG1, stronger effect = lower value) was 0.941, the normalized growth (locus YLR221C, strain rsa3, stronger effect = lower value) was 0.989 and the normalized growth (locus YLR258W, strain gsy2, stronger effect = lower value) was 0.998. For the same compound, the normalized growth (locus YLR262C, strain YPT6 (second series), stronger effect = lower value) was 0.919, the normalized growth (locus YLR320W, strain mms22, stronger effect = lower value) was 0.99 and the normalized growth (locus YLR342W, strain FKS1, stronger effect = lower value) was 1. The normalized growth (locus YLR357W, strain rsc2, stronger effect = lower value) was 1.04, the normalized growth (locus YLR370C, strain arc18, stronger effect = lower value) was 0.999 and the normalized growth (locus YLR384C, strain iki3, stronger effect = lower value) was 0.992. It also gave a normalized growth (locus YML120C, strain ndi1, stronger effect = lower value) of 0.997, a normalized growth (locus YMR058W, strain fet3, stronger effect = lower value) of 0.986 and a normalized growth (locus YMR125W, strain sto1, stronger effect = lower value) of 0.991. It also gave a normalized growth (locus YMR129W, stronger effect = lower value) of 0.993, a normalized growth (locus YMR205C, strain PFK2, stronger effect = lower value) of 0.955 and a normalized growth (locus YMR231W, strain pep5, stronger effect = lower value) of 0.986. The normalized growth (locus YNL071W, strain lat1, stronger effect = lower value) was 0.969, the normalized growth (locus YNL183C, strain NPR1, stronger effect = lower value) was 0.92 and the normalized growth (locus YNL209W, strain ssb2, stronger effect = lower value) was 0.99. It also gave a normalized growth (locus YNL248C, strain rpa49, stronger effect = lower value) of 1.01, a normalized growth (locus YNL322C, strain KRE1 (second series), stronger effect = lower value) of 1.01 and a normalized growth (locus YNR049C, strain mso1, stronger effect = lower value) of 1.01. The normalized growth (locus YOR001W, strain rrp6, stronger effect = lower value) was 0.983, the normalized growth (locus YOR070C, strain gyp1, stronger effect = lower value) was 0.995 and the normalized growth (locus YOR080W, strain dia2, stronger effect = lower value) was 1. It also gave a normalized growth (locus YOR083W, strain WHI5, stronger effect = lower value) of 0.99, a normalized growth (locus YOR106W, strain vam3, stronger effect = lower value) of 0.996 and a normalized growth (locus YOR231W, strain MKK1, stronger effect = lower value) of 0.964. The normalized growth (locus YOR265W, strain rbl2, stronger effect = lower value) was 1, the normalized growth (locus YOR270C, strain vph1, stronger effect = lower value) was 0.955 and the normalized growth (locus YOR290C, strain snf2, stronger effect = lower value) was 0.995. For the same compound, the normalized growth (locus YPL051W, strain arl3, stronger effect = lower value) was 0.98, the normalized growth (locus YPL078C, strain atp4, stronger effect = lower value) was 1 and the normalized growth (locus YPL106C, strain sse1, stronger effect = lower value) was 1. The normalized growth (locus YPL240C, strain hsp82, stronger effect = lower value) was 1.01 and the normalized growth (locus YPL256C, strain CLN2, stronger effect = lower value) was 0.985.
